Our source for the growth values is PubChem BioAssay (NCI).

Compounds without any hit were thinned out: in the full panel of roughly 83,000, 20% have a hit.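 Single-dose data. Exposure time 48 hours. Values below 10 considered active.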 Values without a mark were called inactive. Calls of active or inactive are those of the source.

The test system of the first experiment is NCI-H23 lung. As to the kind of experiment: NCI-60 one-dose screen, 48 h (100 = growth as untreated, 0 = no growth, -100 = all killed). Particulars: 10 µM unless noted.
On to `c1ccc2sc(SCCCn3ccnc3)nc2c1`, for which the growth is 81.4%. For the compound `CCCCCCCCCCCCCCCCCCNC(=O)[C@H]1CSC(c2ccc(OC)c(F)c2)N1` (stereo partly drawn), the growth was 36.9%. On the same count and under the same terms, then `O=C(/C=C\c1cccc([N+](=O)[O-])c1)c1ccccc1`, with 81.3%.

A further experiment has as its system NCI-H226 lung. Described as above. Particulars: 10 µM unless noted.
Consider `O=C1c2cc3c(cc2-c2c1c1cc(Cl)c(Cl)cc1c(=O)n2CCCn1ccnc1)OCO3`, for which the growth was -3.81% (active). Same read-out and setting: then `CCCCCCCCOC(=O)CC[C@@H](C)[C@H]1CC[C@H]2[C@@H]3[C@H](OC(=O)CCN)C[C@@H]4C[C@H](OC(=O)CCN)CC[C@]4(C)[C@H]3C[C@H](OC(=O)CCN)[C@]12C`, with 89.8%; and `COc1ccc(-c2cnoc2-c2cc(OC)c3c(c2)OCCO3)cc1`, with 61.8%; and `Cc1nn(-c2ccccc2)c2nc(C)n(-c3ccc(Br)cc3)c(=O)c12`, with 49%. Still for that read-out and setting: then `CCN(CC)CC(C)(C)C(=O)/C=C/c1ccccc1`, with 63.5%; and `Cc1ccc2cnc(N)c(C#Cc3cncc(C(=O)Nc4ccc(CN5CCN(C)CC5)c(C(F)(F)F)c4)c3)c2c1`, with -75.8% (active). The same measure, in the same setting: then `C[C@H](CCC(=O)O)[C@H]1CC[C@H]2[C@@H]3CC[C@@H]4/C(=C\c5ccco5)C(=O)/C(=C\c5ccco5)C[C@]4(C)[C@H]3CC[C@]12C`, with 89.2%; and `COc1ccc(-c2cc(-c3ccc(N(C)C)cc3)nc(NC(=O)c3ccncc3)n2)cc1`, with 82.6%. Regarding `COc1ccc2c(c1)C(=O)/C(=C/c1cccc(OCC(=O)Nc3nc4c(s3)CCCC4)c1)O2`, the growth was 101%.

`Cc1nc2sc(C(=O)Nc3cccc4c3OCCO4)c(N)c2cc1C(C)O` (stereo not drawn): the growth was 50.2%.
